# TDP1 cell CPT: growth inhibition of DT40 Tdp1-/-;hTDP1 cells with camptothecin (screen for TDP1 inhibitors) | Potency, µM (doses to about 46.2 µM), without a hit: at the highest dose activity change, negative = growth inhibition, usual class: inhibitors | 420,000 tested, 12% active | AID 686979 | chicken DT40 Tdp1-/-;hTDP1 cells + 20 nM CPT, ATP luminescence, 48 h; note: potency is the fitted concentration of half-maximal effect; nearly all actives have a fitted effect of over 55% in size
#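 Chicken DT40 Tdp1-/- cells complemented with human TDP1, 400 cells/well, exposed to compounds plus 20 nM camptothecin for at least 48 h at 37 C; viability read as ATP content by CellTiter-Glo luminescence.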
# HT1080 IDH1KD tx: HT-1080 IDH1 knockdown cell toxicity (counter line). HT-1080 IDH1 knockdown viability, ATP luminescence, 48 h. Potency, µM (top dose mostly 46.1 µM), inactives show at the highest dose activity, negative = toxicity, usual class: cytotoxic. 360,000 tested, 2% active;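 note: potency is the fitted concentration of half-maximal effect; 0% = DMSO wells and -100% = cell-free medium wells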
#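 % activity derives from luminescence (CellTiter-Glo), normalised to DMSO and no-cell wells. HT-1080-IDH1KD cells, 750/well, had 48 h compound exposure at 37 °C.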
# HT1080NT lethal: kills 2HG-producing HT-1080-NT fibrosarcoma cells; Potency, µM (doses to about 46.1 µM), for the others: top-dose activity, negative = less viability, most hits filed as cytotoxic; HT-1080-NT fibrosarcoma viability, CellTiter-Glo ATP luminescence, 48 h; AID 686970; 360,000 tested, 1.6% active;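 note: NT is the 2HG producing partner of a matched IDH1 knockdown line; potency is the fitted concentration of half-maximal effect; 0% = DMSO-treated cells and -100% = media-only wells without cells; nearly all actives have a fitted effect of over 55% in size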
#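 Viability of the 2HG-overproducing fibrosarcoma line after 48 hours of compound exposure at 37 degrees C was determined by luminescence with CellTiter-Glo, and concentration-effect curves were then fitted and categorized.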
# TDP1 cell noCPT: qHTS for Inhibitors of human tyrosyl-DNA phosphodiesterase 1 (TDP1): qHTS in cells in absence of CPT; DT40 Tdp1-/- hTDP1 cells, no CPT, ATP luminescence, 48 h; Potency, µM (top dose mostly 46.2 µM), for inactives: at the highest dose activity change, negative = growth inhibition, usual class: inhibitors; 420,000 tested, 15% active; AID 686978, 2013; note: potency is the fitted concentration of half-maximal effect; nearly all actives have a fitted effect of over 55% in size
#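 Cells were dispensed at 400 per well, compounds added by pin tool, plates incubated ≥48 hr at 37 °C, then CellTiter-Glo added for 30 min at room temperature before luminescence reading. Line: DT40 Tdp1-/- complemented with hTDP1; camptothecin omitted.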
# IL-1B inflam inh: blocks inflammasome-driven IL-1 beta release; THP-1 LPS/ATP IL-1B secretion, AlphaLISA, 16 h; active compounds read low; activity change, % at 57.5 µM; 360,000 tested, 4.7% active; in the data active = activity change below about -50%; inconclusive = mostly about -30% to -49%
#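 THP-1 cells pretreated 1 hr with compounds (up to 57.5 uM final), then stimulated with LPS (250 ng/mL final) plus ATP (1.25 mM final); secreted IL-1B measured by AlphaLISA after 16 hr, decreased signal indicating inhibition.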
# * = called active by the depositor; ? = inconclusive; . = no result given. Only some compounds are listed: those with a hit (about 19% of all), similar ones and a draw of the others. Unless noted, calls come from the whole dose curve; as a rule, active = well fitted curve in the direction sought with a large enough effect; inconclusive = small, poorly fitted or top-dose-only effect, or another doubt; inactive = no such curve, though single readings can be large; an effect the other way counts as inactive or inconclusive. Unless noted, % is set by controls: 0 for no effect and ±100 for the full control effect.
SMILES,TDP1 cell CPT,HT1080 IDH1KD tx,HT1080NT lethal,TDP1 cell noCPT,IL-1B inflam inh
O=C(c1cn[nH]c1)N1CCc2c([nH]c3ccccc23)C1c1c(F)cccc1Cl (stereo unspecified),?,-28.0%,?,?,-52.5*
Cc1ccccc1-c1cc(C(=O)NCC2CC2)nn1CC1CC(c2cccc([N+](=O)[O-])c2)=NO1 (stereo unspecified),?,-14.4%,-10.6%,16.4µM*,-20.5
COCCNC(=O)c1cc(-c2ccccc2C)n(CC2CC(c3cccc([N+](=O)[O-])c3)=NO2)n1 (stereo unspecified),?,-8.8%,0.0%,?,-1.7
COc1ccc(OC)c(NC(=O)CSc2ccc3nnc(-c4ccccn4)n3n2)c1,0.9%,-1.9%,2.5%,11.0%,-13.2
CCOC(=O)C1CCCN(Cc2ccc(OC)c(OCc3ccccc3)c2)C1 (stereo unspecified),-19.6%,-2.8%,0.4%,0.1%,-3.4
Cc1ccc(OCc2nnc(SCC(=O)c3ccccc3)n2-c2ccccc2)cc1,?,?,?,?,-55.7*
O=C(CS(=O)(=O)c1ccccc1)c1ccc2c(c1)OCCO2,14.6µM*,3.3%,0.5%,18.4µM*,-3.6
CCN1CCN(C(=O)C2CCCN(S(=O)(=O)c3cc(Cl)ccc3Cl)C2)CC1 (stereo unspecified),-21.9%,-4.8%,0.5%,-18.5%,-7.8
CCC(C)NC(=S)Nc1ccc2nc(N3CCN(CC)CC3)cc(C)c2c1 (stereo unspecified),?,-1.1%,-3.4%,23.1µM*,0.5
C#CCNC(=O)C[C@@H]1C[C@@]2(C(=O)OC)CC(C)(C)CC=C2N(Cc2ccccc2)C1=O,?,6.0%,7.1%,?,4.6
Cn1c(=O)[nH]c(=O)c2c1nc(N1CCCCC1)n2CCCSc1nnnn1-c1ccccc1,?,-2.7%,-1.7%,?,2.9
Cn1nnnc1SCCCNCc1cc(Br)ccc1OCc1ccccc1F,16.4µM*,.,.,16.4µM*,.
Cn1c(=O)n(CCO)c(=O)c2c1nc(Br)n2Cc1ccccc1,-23.3%,-7.7%,-8.6%,?,-1.2
O=C(Nc1ccc2c(c1)OCO2)C(=O)c1c[nH]c2ccccc12,-9.3%,?,?,-8.0%,-8.3
CCc1noc(C)c1C(=O)NNC(=O)COc1ccc(Br)cc1,11.1%,-5.5%,2.6%,10.2%,-2.0
O=S(=O)(Nc1ncccn1)c1ccccc1,?,3.5%,2.0%,16.4µM*,3.2
COc1ccc(NC(=O)c2ccc(-n3cccn3)c([N+](=O)[O-])c2)cc1,4.9%,2.8%,0.5%,?,?
Cc1ccc(CN(Cc2ccco2)C(=O)c2ccc(OCC(C)C)cc2)cc1,?,.,.,16.4µM*,.
O=C(c1ccc2c3c(cccc13)CC2)C1CCCN(C(=O)c2cccnc2)C1 (stereo unspecified),11.6µM*,-8.0%,-0.8%,20.6µM*,0.7
C[C@@H]1CN([C@@H](C)CO)S(=O)(=O)c2ccc(Br)cc2O[C@H]1CN(C)Cc1ccc(-c2ccccc2)cc1,20.6µM*,20.6µM*,?,5.8µM*,-27.8
Cc1ccc(C)c(S(=O)(=O)N2CCN(C(=O)[C@@H](NC(=O)c3ccc(F)cc3)C(C)C)CC2)c1,?,-12.4%,-7.6%,20.6µM*,-6.3
CCC1CSC(Nc2ccc(C(=O)/C=C/c3ccc(Oc4ccccc4)cc3)cc2)=N1 (stereo unspecified),23.1µM*,-14.8%,-0.2%,16.4µM*,?
Cc1cc(C)c(CN2CCN(C(=O)Cn3cnc4c(OCc5ccccc5)ncnc43)CC2)c(C)c1,8.2µM*,?,?,2.59µM*,-22.5
Cc1ccc(NCCCn2cnc3c(OCc4ccccc4)ncnc32)cc1C,?,-27.3%,-20.6%,?,-4.0
O=C(COC(=O)c1ccccc1SCC(=O)N1CCCC1)NCc1ccccc1,-19.1%,-2.3%,-1.5%,-22.2%,-1.5
Cc1ccc(-n2nc3c(N4CCC(C(=O)NCc5ccc(C)o5)CC4)nnc(C)c3c2C)cc1,23.1µM*,18.4µM*,20.6µM*,?,-0.9
O=C(CCCSc1ccccc1)Nc1nc(-c2ccccn2)cs1,29.1µM*,-8.7%,-11.5%,16.4µM*,29.9

# Screening results as filed in PubChem BioAssay.
